Experimental data taken from PubChem BioAssay (NCATS).
Records with an inconclusive call do not appear. Active and inactive are the calls of the source. Unless noted, calls follow the shape of the dose curve; as a rule, active = well fitted curve in the direction sought with a large enough effect; inconclusive = small, poorly fitted or top-dose-only effect, or another doubt; inactive = no such curve, though single readings can be large; an effect the other way counts as inactive or inconclusive.

Assays:
[1] = molecular target: Lysosomal acid glucosylceramidase (Homo sapiens) (UniProt P04062); assay: Glucocerebrosidase-p2 (AID 348; in the data active = potency below about 10 µM; also: potency is read from the fitted curve at half-maximal effect); conditions: purified GBA, blue fluorogenic substrate, 40 min
Lysosomal acid glucosylceramidase (Homo sapiens), sequence (P04062 whole entry, looked up): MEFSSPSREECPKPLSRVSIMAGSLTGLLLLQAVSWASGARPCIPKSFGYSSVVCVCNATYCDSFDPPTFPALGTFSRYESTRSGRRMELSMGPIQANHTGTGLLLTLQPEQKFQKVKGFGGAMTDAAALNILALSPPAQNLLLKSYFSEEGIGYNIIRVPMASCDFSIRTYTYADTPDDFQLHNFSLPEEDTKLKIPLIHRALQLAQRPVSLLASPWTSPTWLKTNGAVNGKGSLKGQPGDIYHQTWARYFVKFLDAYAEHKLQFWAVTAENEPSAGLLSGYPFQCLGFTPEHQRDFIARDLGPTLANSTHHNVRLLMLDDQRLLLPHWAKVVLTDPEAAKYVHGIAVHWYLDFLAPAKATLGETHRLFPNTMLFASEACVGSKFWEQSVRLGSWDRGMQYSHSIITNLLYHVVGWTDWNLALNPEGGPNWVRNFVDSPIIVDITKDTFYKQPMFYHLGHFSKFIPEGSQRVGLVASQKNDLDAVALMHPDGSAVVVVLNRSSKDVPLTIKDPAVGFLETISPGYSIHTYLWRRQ
Method in brief: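 Compounds titrated from 0.6 nM upwards against 0.2 nM enzyme in pH 5.9 citric acid/KH2PO4, taurocholate, tween-20; blue fluorogenic substrate 80 uM, 40 min room temperature, stopped and read Ex 365/Em 440 for AC50.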

[2] = AP1 Signaling Pathway (AID 357; active = well fitted curve in either direction with a large enough effect, not every such curve was filed as active; also: % is scaled to controls: 0 for no effect and ±100 for the full control effect); conditions: ME-180 AP-1-bla reporter, EGF-induced, beta-lactamase ratio, 5 h; at 7.69 µM (top of the series) unless noted
Method in brief: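 ME-180 cells with beta-lactamase reporter under AP-1 response element, stimulated with EC50 EGF; compounds tested in titration series, 5 h at 37 °C. CCF4 substrate added 2.5 h at room temperature; 460/530 nm emission ratio gave %activity and AC50.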

[3] = molecular target: Cytochrome P450 1A2 (Homo sapiens) (UniProt P05177); assay: p450-cyp1a2 (AID 410; calls by dose curve; also: potency is read from the fitted curve at half-maximal effect); conditions: recombinant CYP1A2, luciferin-ME demethylation, luminescence; series mostly up to 57 µM
Cytochrome P450 1A2 (Homo sapiens), sequence (P05177 whole entry, looked up): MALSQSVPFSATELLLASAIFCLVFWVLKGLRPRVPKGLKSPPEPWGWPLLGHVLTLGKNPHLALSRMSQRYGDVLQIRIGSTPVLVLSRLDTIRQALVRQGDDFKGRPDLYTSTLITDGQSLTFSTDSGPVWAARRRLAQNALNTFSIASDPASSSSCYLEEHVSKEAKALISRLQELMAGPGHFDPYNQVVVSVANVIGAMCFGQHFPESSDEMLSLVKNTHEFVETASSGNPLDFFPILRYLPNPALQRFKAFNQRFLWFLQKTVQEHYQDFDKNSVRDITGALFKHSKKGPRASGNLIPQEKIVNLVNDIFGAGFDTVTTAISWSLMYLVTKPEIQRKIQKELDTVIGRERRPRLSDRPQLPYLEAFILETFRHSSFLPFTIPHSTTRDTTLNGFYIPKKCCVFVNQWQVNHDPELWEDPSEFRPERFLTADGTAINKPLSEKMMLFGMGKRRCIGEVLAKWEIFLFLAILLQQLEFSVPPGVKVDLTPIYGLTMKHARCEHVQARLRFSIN
Method in brief: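 Luminescent readout of luciferin formed from Luciferin-ME by human CYP1A2; data normalized against complete inhibition by 57 uM furafylline. Enzyme 20nM, substrate 100uM at Km, 100mM KPO4 buffer, 60 min reaction at room temperature.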

[4] = NFAT Signaling Pathway (AID 444; active = well fitted curve in either direction with a large enough effect, not every such curve was filed as active;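 also: carbachol stimulus at about its EC50 of 1 µM final; % is scaled to controls: 0 for no effect and ±100 for the full control effect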); conditions: Jurkat NFAT-bla M1, carbachol, beta-lactamase ratio, 5 h; at 7.69 µM (top of the series) unless noted
Method in brief: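 Jurkat cells with NFAT-driven β-lactamase reporter and co-expressed M1 receptor, stimulated with carbachol (final 1 uM, ~EC50), compound titration, 5 h at 37 °C. CCF4 loaded 1 h at RT; 460/530 nm ratio gave %activity and AC50.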

[5] = Stat Signaling Pathway (AID 446; active = well fitted curve in either direction with a large enough effect, not every such curve was filed as active;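 also: ME-180 cervical cancer cells given 40 pM IL-6 alongside compound; SIE-controlled beta-lactamase reporter measured as 460/530 nm FRET emission ratio; % is scaled to controls: 0 for no effect and ±100 for the full control effect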); conditions: ME-180 SIE beta-lactamase reporter, IL-6 stimulated, 5 h; at 7.69 µM (top of the series) unless noted
Method in brief: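 Reporter line: ME-180 cervical carcinoma, SIE-beta-lactamase. Treatment: compound with 40 pM IL-6, 5 hrs, 37 C, in low-serum OPTI-MEM with 10 mM HEPES pH 7.3. Detection: 460/530 nm fluorescence.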

[6] = molecular target: Glucocorticoid receptor (Homo sapiens) (UniProt P04150); assay: GR-GFP Redistribution (AID 450;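 active = compounds whose dose series gives a full or clear partial fitted curve of increased nuclear translocation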; also: potency is read from the fitted curve at half-maximal effect); conditions: U2OS GR-GFP nuclear translocation, laser cytometry, 2 h
Glucocorticoid receptor (Homo sapiens), sequence (P04150 whole entry, looked up, the tested form may be a part): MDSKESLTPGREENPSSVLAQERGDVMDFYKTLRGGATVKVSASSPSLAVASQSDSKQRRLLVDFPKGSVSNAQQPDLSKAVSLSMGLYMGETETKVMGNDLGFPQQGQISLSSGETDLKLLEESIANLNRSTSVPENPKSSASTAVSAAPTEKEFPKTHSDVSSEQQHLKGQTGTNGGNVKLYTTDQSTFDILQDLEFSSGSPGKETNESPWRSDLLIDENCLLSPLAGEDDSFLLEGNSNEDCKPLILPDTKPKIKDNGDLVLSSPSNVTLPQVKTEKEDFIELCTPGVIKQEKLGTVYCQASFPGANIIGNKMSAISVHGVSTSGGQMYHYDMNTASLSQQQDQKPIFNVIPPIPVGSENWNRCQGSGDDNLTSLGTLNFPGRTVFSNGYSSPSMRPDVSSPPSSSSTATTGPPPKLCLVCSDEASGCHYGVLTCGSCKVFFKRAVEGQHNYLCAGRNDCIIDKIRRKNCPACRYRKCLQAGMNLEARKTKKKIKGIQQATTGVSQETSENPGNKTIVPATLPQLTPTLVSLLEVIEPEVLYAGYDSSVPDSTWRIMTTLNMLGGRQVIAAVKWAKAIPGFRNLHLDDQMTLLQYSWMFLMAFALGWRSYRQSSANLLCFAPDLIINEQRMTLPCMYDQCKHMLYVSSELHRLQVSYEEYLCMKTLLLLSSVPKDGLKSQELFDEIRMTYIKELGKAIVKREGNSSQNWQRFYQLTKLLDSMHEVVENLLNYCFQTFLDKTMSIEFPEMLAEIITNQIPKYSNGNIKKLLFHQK

[7] = molecular target: Glucocorticoid receptor (Homo sapiens) (UniProt P04150); assay: GR-EFC Redistribution (AID 451; calls by dose curve; also: potency is read from the fitted curve at half-maximal effect); conditions: CHO-K1 GR-EFC translocation, beta-gal luminescence, 2 h
Method in brief: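 CHO-K1 cells expressing nuclear EA and GR-ED fragments of b-gal; compounds titrated up to 46 uM final, 2 h at 37 C. GR nuclear translocation read as complemented b-gal luminescence after 1 h RT detection.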

[8] = molecular target: Mitogen-activated protein kinase 10 (Mus musculus) (UniProt Q61831); assay: JNK3 AlphaScreen Assay (AID 530; active = well fitted curve in either direction with a large enough effect, not every such curve was filed as active;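 also: kinase came from lysate of stimulated human HepG2 cells; signal reports phosphorylation of biotinylated GST-cJun 1-79 at Ser73 with 10 µM ATP; % is scaled to controls: 0 for no effect and ±100 for the full control effect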); conditions: JNK3 lysate, c-Jun phosphorylation; series mostly up to 57.1 µM
Method in brief: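 Pre-activated (IL-1β/TNFα) JNK3 in HepG2 lysates phosphorylates biotin-GST-cJun(1-79), 10 uM ATP; anti-phospho-cJun(Ser73) AlphaScreen read at room temperature, pH 7.6 Tris buffer. Compounds pre-incubated 15 min as titrations.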

[9] = molecular target: 3',5'-cyclic-AMP phosphodiesterase 4B (Homo sapiens) (UniProt Q07343); assay: qHTS Assay for Inhibitors of PDE-IV (AID 607; active = well fitted activation curve with a large enough effect in the main read-out, with a control signal flat, not every such curve was filed as active; also: % of control where 0% means no effect); conditions: HEK293 ACTOne CNG channel cells, membrane potential fluorescence; series mostly up to 22.9 µM
3',5'-cyclic-AMP phosphodiesterase 4B (Homo sapiens), sequence (Q07343 whole entry, looked up): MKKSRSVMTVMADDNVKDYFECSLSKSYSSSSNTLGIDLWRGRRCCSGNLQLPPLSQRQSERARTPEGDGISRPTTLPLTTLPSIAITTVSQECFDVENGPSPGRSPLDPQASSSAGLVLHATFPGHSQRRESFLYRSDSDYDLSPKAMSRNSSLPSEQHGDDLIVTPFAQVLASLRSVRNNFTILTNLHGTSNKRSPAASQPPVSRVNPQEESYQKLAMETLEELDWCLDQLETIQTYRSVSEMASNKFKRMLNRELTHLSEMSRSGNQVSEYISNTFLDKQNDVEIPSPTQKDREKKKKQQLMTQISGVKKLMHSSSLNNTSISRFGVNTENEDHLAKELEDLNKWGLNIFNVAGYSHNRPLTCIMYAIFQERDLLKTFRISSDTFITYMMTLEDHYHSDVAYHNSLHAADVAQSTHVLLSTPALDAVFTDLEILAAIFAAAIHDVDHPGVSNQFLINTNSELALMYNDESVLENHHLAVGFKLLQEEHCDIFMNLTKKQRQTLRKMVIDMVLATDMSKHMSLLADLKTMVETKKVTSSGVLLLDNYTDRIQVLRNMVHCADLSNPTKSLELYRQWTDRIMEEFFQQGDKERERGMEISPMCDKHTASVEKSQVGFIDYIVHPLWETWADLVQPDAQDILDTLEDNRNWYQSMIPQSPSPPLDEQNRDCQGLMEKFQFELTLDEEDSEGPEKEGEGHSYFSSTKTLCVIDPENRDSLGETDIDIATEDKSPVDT
Method in brief: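 Cell-based read-out of cAMP via a modified cyclic nucleotide-gated channel and membrane potential dye (535/590 nm) in HEK293 cells expressing PDE4 endogenously. Compounds tested up to 22.9 uM final; 100 uM RO 20-1724 reference.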

[10] = molecular target: Cytochrome P450 3A4 (Homo sapiens) (UniProt P08684); assay: qHTS Assay for Activators of Cytochrome P450 3A4 (AID 885); conditions: recombinant CYP3A4, Luciferin-PPXE luminescence, 60 min; series mostly up to 57.1 µM; also: nearly all actives have a fitted effect of over 65% in size
Cytochrome P450 3A4 (Homo sapiens), sequence (P08684 whole entry, looked up): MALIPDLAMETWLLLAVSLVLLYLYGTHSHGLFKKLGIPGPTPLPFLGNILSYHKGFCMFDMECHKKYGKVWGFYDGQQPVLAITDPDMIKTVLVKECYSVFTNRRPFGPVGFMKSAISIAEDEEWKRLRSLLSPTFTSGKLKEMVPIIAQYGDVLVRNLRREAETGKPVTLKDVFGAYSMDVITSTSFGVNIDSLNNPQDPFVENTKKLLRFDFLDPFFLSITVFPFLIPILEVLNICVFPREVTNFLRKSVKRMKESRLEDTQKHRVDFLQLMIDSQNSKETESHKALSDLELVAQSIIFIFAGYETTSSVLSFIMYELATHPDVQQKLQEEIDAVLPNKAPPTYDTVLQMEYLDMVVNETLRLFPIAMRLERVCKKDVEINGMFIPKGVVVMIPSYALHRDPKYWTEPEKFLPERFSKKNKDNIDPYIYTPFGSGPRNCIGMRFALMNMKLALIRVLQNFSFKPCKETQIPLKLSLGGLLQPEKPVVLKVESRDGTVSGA
Method in brief: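 Signal was normalized against complete inhibition by 57 uM ketoconazole. The reaction used 20nM CYP3A4 with 25uM Luciferin-PPXE, 10-min compound preincubation and a 60-min NADPH-supported step at RT.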

[11] = molecular target: Dual specificity protein kinase CLK4 (Homo sapiens) (UniProt Q9HAZ1); assay: qHTS Assay for Inhibitors of CDC-like Kinase 4 (ADP-Glo Assay) (AID 1771); conditions: recombinant CLK4, ADP-Glo luminescence; series mostly up to 80 µM; also: nearly all actives have a fitted effect of over 70% in size; also: potency is read from the fitted curve at half-maximal effect
Dual specificity protein kinase CLK4 (Homo sapiens), sequence (Q9HAZ1 whole entry, looked up): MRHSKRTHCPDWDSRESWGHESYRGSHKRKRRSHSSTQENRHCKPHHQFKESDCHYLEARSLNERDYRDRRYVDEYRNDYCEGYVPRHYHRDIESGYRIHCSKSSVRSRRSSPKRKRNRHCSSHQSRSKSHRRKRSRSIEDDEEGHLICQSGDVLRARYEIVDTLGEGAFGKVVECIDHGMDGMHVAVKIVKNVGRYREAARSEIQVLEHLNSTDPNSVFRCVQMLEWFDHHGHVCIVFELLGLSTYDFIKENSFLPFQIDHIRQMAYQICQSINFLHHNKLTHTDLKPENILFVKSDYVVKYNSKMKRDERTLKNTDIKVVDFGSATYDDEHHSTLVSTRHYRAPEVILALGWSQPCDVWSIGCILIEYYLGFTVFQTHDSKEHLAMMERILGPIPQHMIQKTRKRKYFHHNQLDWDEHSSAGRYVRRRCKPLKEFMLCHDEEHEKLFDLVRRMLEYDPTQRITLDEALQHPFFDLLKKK
Method in brief: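 Luminescence from ADP-Glo reports ADP produced by 25 nM Clk4 acting on 100 uM RS repeat peptide with 1 uM ATP over 1 hr at room temperature; residual ATP is depleted before ADP is converted to ATP for detection.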

[12] = molecular target: Dual specificity protein kinase CLK4 (Homo sapiens) (UniProt Q9HAZ1); assay: qHTS Assay for Inhibitors of CDC-like Kinase 4 (ADP-FP Assay) (AID 1795); conditions: Transcreener ADP fluorescence polarization; series mostly up to 50 µM; also: % is scaled to controls: 0 for no effect and ±100 for the full control effect; nearly all actives have a fitted effect of over 60% in size
Method in brief: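 Recombinant human Clk4 (6.25 nM) phosphorylated RS repeat peptide (100 uM) with 1 uM ATP in Tris pH 7.5/MgCl2/EGTA/DTT/Triton buffer for one hour. ADP was quantified by Transcreener competitive fluorescence polarization against an ADP calibration curve.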

[13] = molecular target: Ubiquitin carboxyl-terminal hydrolase 1 (Homo sapiens) (UniProt O94782); assay: Inhibitors of USP1/UAF1: Pilot qHTS (AID 504865); conditions: purified USP1/UAF1, Ub-rhodamine cleavage fluorescence; series mostly up to 54.9 µM;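 also: rhodamine fluorescence freed from ubiquitin-rhodamine substrate followed over time; top concentration of the series differs between compounds; % is scaled to controls: 0 for no effect and ±100 for the full control effect; nearly all actives have a fitted effect of over 35% in size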
Ubiquitin carboxyl-terminal hydrolase 1 (Homo sapiens), sequence (O94782 whole entry, looked up): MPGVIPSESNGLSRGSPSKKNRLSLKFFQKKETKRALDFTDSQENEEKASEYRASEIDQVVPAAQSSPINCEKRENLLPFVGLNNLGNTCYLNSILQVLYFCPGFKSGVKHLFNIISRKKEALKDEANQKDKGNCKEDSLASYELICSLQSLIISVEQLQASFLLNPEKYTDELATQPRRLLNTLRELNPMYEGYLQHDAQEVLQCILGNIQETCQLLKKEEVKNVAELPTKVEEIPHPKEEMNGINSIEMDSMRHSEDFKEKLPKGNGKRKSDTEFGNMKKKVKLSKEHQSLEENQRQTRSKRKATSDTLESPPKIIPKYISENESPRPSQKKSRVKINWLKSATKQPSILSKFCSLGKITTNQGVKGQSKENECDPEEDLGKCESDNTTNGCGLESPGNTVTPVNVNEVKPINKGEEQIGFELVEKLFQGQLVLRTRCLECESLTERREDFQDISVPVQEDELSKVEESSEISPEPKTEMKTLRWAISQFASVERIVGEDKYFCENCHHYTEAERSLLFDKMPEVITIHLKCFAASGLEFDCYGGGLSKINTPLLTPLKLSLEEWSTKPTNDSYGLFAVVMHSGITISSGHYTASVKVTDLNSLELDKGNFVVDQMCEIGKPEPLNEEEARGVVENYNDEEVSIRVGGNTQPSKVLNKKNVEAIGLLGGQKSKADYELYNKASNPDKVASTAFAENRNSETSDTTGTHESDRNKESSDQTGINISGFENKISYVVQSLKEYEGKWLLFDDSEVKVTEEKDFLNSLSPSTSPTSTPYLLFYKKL
Method in brief: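 USP1/UAF1 complex (1nM) preincubated with compound 15 min at room temperature, then Ub-Rho substrate (150nM final) added. Fluorescence read kinetically at 480/540 nm, 6 reads every 60 seconds. Buffer: 50mM HEPES pH 7.8, 0.5mM EDTA, 0.1 mg/ml BSA, 1mM TCEP, 0.01% Tween-20.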

[14] = Primary qHTS for small molecule stabilizers of the endoplasmic reticulum resident proteome: Secreted ER Calcium Modulated Protein (SERCaMP) assay (AID 1508630); conditions: SH-SY5Y GLuc-SERCaMP (Gaussia luciferase released on ER calcium loss) secretion, thapsigargin, luminescence; series mostly up to 38.4 µM; also: % is scaled to controls: 0 for no effect and ±100 for the full control effect
Method in brief: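 GLuc-SERCaMP-expressing SH-SY5Y cells, pretreated 16 h with compound, are challenged with thapsigargin to empty ER calcium stores; after 4 h, coelenterazine is added directly to the medium and luminescence is imaged.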

[15] = molecular target: Cytochrome P450 3A4 (Homo sapiens) (UniProt P08684); assay: qHTS Assay for Inhibitors and Substrates of Cytochrome P450 3A4 (AID 884); conditions: recombinant CYP3A4, Luciferin-PPXE luminescence; series mostly up to 57.1 µM; also: potency is read from the fitted curve at half-maximal effect; nearly all actives have a fitted effect of over 50% in size
Method in brief: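 20 nM human CYP3A4 with 25 uM Luciferin-PPXE (at KM) in 200 mM KPO4, preincubated 10 min with compound; NADPH regeneration started a 60 min RT reaction. Luciferin detected by luminescence, normalized to 57 uM ketoconazole as full inhibition.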

[16] = molecular target: Cytochrome P450 2C19 (Homo sapiens) (UniProt P33261); assay: qHTS Assay for Inhibitors and Substrates of Cytochrome P450 2C19 (AID 899); conditions: recombinant CYP2C19, luciferin-H EGE luminescence; series mostly up to 57.1 µM; also: potency is read from the fitted curve at half-maximal effect; nearly all actives have a fitted effect of over 60% in size
Cytochrome P450 2C19 (Homo sapiens), sequence (P33261 whole entry, looked up): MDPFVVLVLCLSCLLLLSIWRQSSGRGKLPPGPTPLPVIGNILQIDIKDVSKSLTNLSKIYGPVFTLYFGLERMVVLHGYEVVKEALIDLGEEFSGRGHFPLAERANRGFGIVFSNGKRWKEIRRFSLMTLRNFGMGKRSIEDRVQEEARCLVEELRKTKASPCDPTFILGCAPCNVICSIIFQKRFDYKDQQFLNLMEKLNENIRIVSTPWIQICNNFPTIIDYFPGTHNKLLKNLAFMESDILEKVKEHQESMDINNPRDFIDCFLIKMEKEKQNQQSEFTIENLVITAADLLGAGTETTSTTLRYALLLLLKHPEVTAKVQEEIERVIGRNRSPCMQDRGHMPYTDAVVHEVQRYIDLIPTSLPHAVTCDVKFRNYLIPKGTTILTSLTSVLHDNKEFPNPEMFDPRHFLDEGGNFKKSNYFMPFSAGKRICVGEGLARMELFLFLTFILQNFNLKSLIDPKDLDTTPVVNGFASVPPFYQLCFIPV
Method in brief: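 Luminescent read-out of luciferin formed from Luciferin-H EGE (10uM, equal to KM). Enzyme 5nM in 50mM KPO4; compound added, 10 min at 37C, then NADPH regenerating system for 60 min at 37C. Full inhibition defined by 57uM ketoconazole.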

[17] = molecular target: Dual specificity protein kinase CLK4 (Homo sapiens) (UniProt Q9HAZ1); assay: qHTS Assay for Inhibitors of CDC-like Kinase 4 (Kinase-Glo Assay) (AID 1770); conditions: recombinant Clk4, Kinase-Glo ATP depletion luminescence; series mostly up to 66.7 µM; also: nearly all actives have a fitted effect of over 65% in size; also: potency is read from the fitted curve at half-maximal effect
Method in brief: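 Recombinant human Clk4 (25 nM) phosphorylated RS repeat peptide (100 uM) with 1 uM ATP in Tris pH 7.5/MgCl2/EGTA/DTT/Triton buffer for 4.5 h at room temperature. Residual ATP was quantified by Kinase-Glo luciferase luminescence.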

CC(=O)NCCNc1ncncc1-c1ccccc1CN(C)C
inactive: Potency [1] > 11.4 µM | activity change, negative = inhibition [2] 1.84% | activity change, negative = inhibition [4] -2.17% | activity, negative = inhibition [5] 0.764% | Potency [6] > 46 µM | Potency [7] > 46 µM | Potency [8] | Potency [9] | Potency [10] | Potency [11] | Potency [12] | Potency [13] | outcome [14]
active: Potency [3] 25.1 µM

CN(C)C(=O)c1ccc(-c2cncnc2NCc2cccnc2)cc1
active: Potency [3] 5.01 µM | Potency [15] 5.01 µM | Potency [16] 2.51 µM
inactive: Potency [1] > 11.4 µM | activity change, negative = inhibition [2] 22% | activity change, negative = inhibition [4] 3.94% | activity, negative = inhibition [5] 17.6% | Potency [6] > 46 µM | Potency [7] > 46 µM | Potency [8] | Potency [9] | Potency [10] | Potency [11] | Potency [12] | Potency [13] | outcome [14]

Cc1noc(C)c1-c1nc(N(C)Cc2ccco2)c2ccccc2n1
active: Potency [17] 28.2 µM
inactive: Potency [1] > 11.4 µM | activity change, negative = inhibition [2] -1.42% | activity, negative = inhibition [5] -25.7% | Potency [6] > 46 µM | Potency [7] > 46 µM | Potency [9] | Potency [13] | outcome [14]

COCCn1c(=O)c(-c2cc(F)cc(F)c2)nc2cnc(N(C)C)nc21
inactive: Potency [1] > 11.4 µM | activity change, negative = inhibition [2] 3.27% | activity change, negative = inhibition [4] -6.48% | activity, negative = inhibition [5] -2% | Potency [6] > 9.22 µM | Potency [7] > 46 µM | Potency [8] | Potency [9] | Potency [11] | Potency [12] | Potency [13] | outcome [14]
active: Potency [3] 5.01 µM

COc1cccc(Nc2ncc3nc(-c4ccccc4)c(=O)n(C)c3n2)c1
inactive: Potency [1] > 11.4 µM | activity change, negative = inhibition [2] -7.32% | activity change, negative = inhibition [4] -6.92% | activity, negative = inhibition [5] 4.13% | Potency [6] > 9.22 µM | Potency [7] > 46 µM | Potency [8] | Potency [11] | Potency [12] | Potency [13] | outcome [14]
active: Potency [3] 3.16 µM

CN(C)C(=O)c1ccc(-c2nc(-n3ccnc3)c3ccccc3n2)cc1
active: Potency [3] 20 µM
inactive: activity, negative = inhibition [5] 6.8% | Potency [6] > 46 µM | Potency [7] > 46 µM | Potency [8] | Potency [9] | Potency [17] | Potency [13] | outcome [14]

Cc1ccccc1-c1nccc(NCc2cccnc2)n1
active: Potency [3] 0.2 µM | Potency [15] 3.98 µM | Potency [16] 5.01 µM | Potency [11] 28.2 µM
inactive: Potency [1] > 11.4 µM | activity change, negative = inhibition [2] 13% | activity change, negative = inhibition [4] 3.23% | activity, negative = inhibition [5] -15.6% | Potency [6] > 46 µM | Potency [7] > 46 µM | Potency [8] | Potency [9] | Potency [10] | Potency [12] | Potency [13] | outcome [14]
